One experiment deals with ABHD14A. Briefly: pooled miR-30 sensor sort-seq; sequence = guide strand. To be noted: shRNA.
Take TGAGTGGGAGCACCTCGCGGTA: the sensor-assay potency score (higher = more potent) was -1.68.

For the sequence TAAGGGTTGGAGTCTTCACAGC, the sensor-assay potency score (higher = more potent) is -1.08. Same read-out and setting: the same measure for TCTGTGACAGTAGCTGCAGTGT: -1.16; for TCCATGAAGCAGCACCACCTCC: -1.75; for TTGCGTAGCTTCACCACAGAGT: 0.297. With TAGCTTCACCACAGAGTGGTTG, the sensor-assay potency score (higher = more potent) is -1.24. On the same count and under the same terms, the same measure for TCGAGCCAGGATGTGGTCCAGC: -1.4; for GAGGTCTGTACCACAGTCGGGC: -1.45; for TGCATTGCGTAGCTTCACCACA: -1.6. For ATGGCCTGCATTGCGTAGCTTC, the sensor-assay potency score (higher = more potent) was -1.76. Same read-out and setting: the same measure for TTGAGTGGGAGCACCTCGCGGT: 0.0609.

For a further experiment, the target named is ABHD14B. The experiment is described as above. To be noted: shRNA.
Consider ATAGTTGGCAGCATTGATTTTG, for which the sensor-assay potency score (higher = more potent) was -0.758. Still for that read-out and setting: the same measure for TGGTTTGTCCAGGTAACAGGGG: -0.958; for TTGATTTTGTCAGTGCAGATGG: -0.728. Take TTTGTCCAGGTAACAGGGGTGC: the sensor-assay potency score (higher = more potent) is -1.14. Sequence TCCATATACAATCAGAGCTGGA yielded a sensor-assay potency score (higher = more potent) of -1.62. In turn, TAGTTGGCAGCATTGATTTTGT gave a sensor-assay potency score (higher = more potent) of -0.754. TTCAGGTGCTCAAAGCTGGTCT returned a sensor-assay potency score (higher = more potent) of -0.558. Same read-out and setting: the same measure for TTCTGCCAGGTCTCGGAGGAGA: -1.13; for TGCTTCAGGTGCTCAAAGCTGG: -0.768; for AAAGCTGGTCTGACCCATGGGG: -0.273. CTGGTCTCCATATACAATCAGA yielded a sensor-assay potency score (higher = more potent) of -2.16. Same read-out and setting: the same measure for TGGACTGATCACAACCGGGGGG: -0.281.

Source of the values: the OligoGym collection.
Further: reference of the scale not given here.
